Compound activity deposited in PubChem by National Center for Advancing Translational Sciences (NCATS).
Rows were chosen to be rich in hits. Some 0.87% of all compounds tested hit in one or more screens of this group.
APE1 inh-1: APE1 (human) endonuclease inhibition. AID 2517. Potency, µM (series often up to 65.8 µM), for inactives: at the highest dose activity change, negative = inhibition, usual class: inhibitors. recombinant APE1, TAMRA/BHQ-2 abasic DNA cleavage fluorescence. 350,000 tested, 0.35% active. P27695;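 further: plate controls were vehicle for no effect and reference inhibitor for full effect; nearly all actives have a fitted effect of over 55% in size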
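Quantitative HTS: incision of a TAMRA/BHQ-2 double-stranded substrate bearing a tetrahydrofuran abasic site by 0.75 nM APE1 raises fluorescence. Substrate 50 nM final, added after 15 min compound preincubation at room temperature; progress as third-minus-first kinetic read difference.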
BLM helicase inh: Bloom syndrome helicase (human) inhibition; P54132; recombinant BLM DNA unwinding, fluorescence dequenching; Potency, µM (highest dose often 56.1 µM), without a hit: at the highest dose activity change, negative = inhibition, hits mostly inhibitors; 350,000 tested, 0.2% active; AID 2528;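 further: plate controls were vehicle for no effect and no enzyme for full effect; nearly all actives have a fitted effect of over 35% in size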
GCN5L2 inh: inhibitors of human GCN5L2 histone acetyltransferase | Q92830 | GCN5L2 HAT assay, ThioGlo1 CoA-SH fluorescence | Potency, µM (highest dose often 58.9 µM), for the others: top-dose activity change, negative = inhibition, most hits filed as inhibitors | 390,000 tested, 0.21% active | AID 504327
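Compounds, pin-transferred from DMSO stocks, meet 20nM GCN5L2 for 15 min before the reaction begins with H3(1-25) peptide (75uM) and acetyl-CoA (70uM). Thiol-reactive ThioGlo1 reports CoA release over 20 min at room temperature.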
TDP1 inh: inhibitors of human tyrosyl-DNA phosphodiesterase TDP1 | Q9NUW8 | recombinant TDP1, AlphaScreen DNA substrate cleavage | Potency, µM (doses to about 130 µM), for inactives: at the top dose activity change, negative = inhibition, usual class: inhibitors | 350,000 tested, 0.28% active | AID 485290; further: nearly all actives have a fitted effect of over 40% in size
Target sequence (Q9NUW8 whole entry, looked up): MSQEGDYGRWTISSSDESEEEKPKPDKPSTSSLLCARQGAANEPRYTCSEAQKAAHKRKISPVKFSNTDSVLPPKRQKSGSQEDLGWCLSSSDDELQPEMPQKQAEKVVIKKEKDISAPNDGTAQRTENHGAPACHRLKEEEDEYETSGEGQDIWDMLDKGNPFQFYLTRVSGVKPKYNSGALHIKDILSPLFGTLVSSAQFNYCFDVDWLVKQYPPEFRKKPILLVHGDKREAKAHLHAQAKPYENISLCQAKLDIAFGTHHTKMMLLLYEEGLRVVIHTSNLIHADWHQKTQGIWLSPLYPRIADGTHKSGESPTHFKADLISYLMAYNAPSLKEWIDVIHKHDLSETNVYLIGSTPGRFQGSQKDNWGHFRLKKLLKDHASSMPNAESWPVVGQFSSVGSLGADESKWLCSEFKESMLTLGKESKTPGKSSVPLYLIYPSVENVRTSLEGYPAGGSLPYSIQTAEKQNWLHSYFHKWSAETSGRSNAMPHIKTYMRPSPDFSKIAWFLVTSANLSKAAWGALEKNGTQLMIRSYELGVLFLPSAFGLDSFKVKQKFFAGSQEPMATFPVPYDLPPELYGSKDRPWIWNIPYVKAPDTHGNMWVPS
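Here, a 5' biotin and 3' phosphotyrosine-FITC DNA oligonucleotide reports Tdp1 activity: intact substrate bridges AlphaScreen beads, while cleavage leaves a 3' phosphate and drops signal. All incubations at room temperature.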
RECQ1 inh: RECQ1 (human) helicase inhibition; 240,000 tested, 0.54% active; Potency, µM (doses to about 57.3 µM), without a hit: at the highest dose activity, negative = inhibition, hits mostly inhibitors; RECQ1 DNA unwinding, red fluorescence kinetic read; AID 2549; P46063;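 further: plate controls were vehicle for no effect and no enzyme for full effect; nearly all actives have a fitted effect of over 30% in size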
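RECQ1T1 50 nM; forked duplex (20 bp + 30-nt ss tails) 200 nM, ATP 2 mM final; pH 8.0, 2 mM MgCl2, 2.5 ug/ml poly(dI-dC); 15 min compound preincubation; discontinuous kinetic read over 2 h at RT.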
APE1 dye cs: DNA dye displacement counter-screen activity; shares compounds with APE1 inh-1; DNA fluorescent dye displacement counterscreen, fluorescence; Potency, µM (doses to about 28.5 µM), without a hit: at the top dose activity change, negative = inhibition, hits mostly inhibitors; 480 tested, 7% active; AID 2564;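 further: loss of thiazole orange fluorescence as the dye is displaced from duplex DNA; 0% = ThO with dsDNA and no compound and -100% = ThO without dsDNA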
EndoIV counter: counter-screen for APE1 inhibitors: inhibitors of E. coli endonuclease IV; AID 2565; E. coli Endo IV, fluorogenic AP-site DNA cleavage; 560 tested, 4% active; shares compounds with APE1 inh-1; Potency, µM (top dose mostly 27.1 µM), for the others: top-dose activity change, negative = inhibition, hits mostly inhibitors;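 further: plate controls were uninhibited enzyme wells for no effect and no enzyme buffer wells for full effect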
APE1 inh-2: APE1 (human) endonuclease inhibition, confirmation; Potency, µM (highest dose often 57.1 µM), inactives show at the highest dose activity change, negative = inhibition, usual class: inhibitors; purified APE1, fluorogenic abasic-site DNA cleavage; 750 tested, 44% active; AID 2572; shares compounds with APE1 inh-1; further: nearly all actives have a fitted effect of over 30% in size
APE1 FP: compounds that displace a DNA probe from human APE1. shares compounds with APE1 inh-1. APE1 binding to TAMRA-labelled double-stranded DNA, fluorescence polarization displacement. Potency, µM (series often up to 28.5 µM), inactives show at the top dose activity, negative = inhibition, hits mostly inhibitors. 480 tested, 7% active
An asterisk follows results filed as active; i = inactive; ? = inconclusive; / = not tested or not shown; ! = not confirmed by another sample; [ ] = dose if it differs, or a comment. The call rests on the fitted dose curve; in most records, active means well fitted curve in the direction sought with a large enough effect; inconclusive means small, poorly fitted or top-dose-only effect, or another doubt; inactive means no such curve, though single readings can be large; an effect the other way counts as inactive or inconclusive. Unless noted, on the % scale 0 is the no-effect control and ±100 the full control effect; potency means the concentration at half of the fitted maximal effect.

SMILES | APE1 inh-1 | BLM helicase inh | GCN5L2 inh | TDP1 inh | RECQ1 inh | others
COc1ccc(/C=N/N=C2/NC(=O)C(CC(=O)O)S2)cc1OCc1ccccc1Cl (configuration not stated) | ? | -5% | -2% | -15% | -6%
O=C(/C=C/c1ccccc1)c1cc(Br)ccc(=O)c1O | ? | -19% | -16% | / | 32µM* | APE1 dye cs=?;EndoIV counter=-1%;APE1 inh-2=?;APE1 FP=?
CCOC(=O)CC(=O)CSc1nc(CC)c(C)cc1C#N | 7% | 1% | 2% | 71µM* | 8% | APE1 inh-2=-28%
O=C(Cc1nnc(-c2nc3ccccc3[nH]2)o1)Nc1cc(C(F)(F)F)ccc1Cl | / | / | / | 1% | /
CC(=O)Oc1cc2cccc(OC(C)=O)c(=O)c2c(OC(C)=O)c1OC(C)=O | 0.45µM* | ? | 0% | / | 3.2µM* | APE1 dye cs=1%;EndoIV counter=47%;APE1 inh-2=6.3µM*;APE1 FP=-1%
O=C(O)c1cccc(-n2cccc2/C=C2/NC(=O)N(Cc3ccccc3F)C2=O)c1 | 13µM* | -6% | -9% | 2.8µM* | ? | APE1 inh-2=?
Nc1cc(C(=O)O)ccc1Sc1ccccc1C(=O)O | ? | 6% | -26% | 45µM* | 28% | APE1 inh-2=-10%
Cc1noc(C)c1-c1ccc2ncnc(NCc3cccs3)c2c1 | 14µM* | -9% | -16% | / | 3% | APE1 dye cs=?;EndoIV counter=-52%[57.1 µM];APE1 inh-2=32µM*;APE1 FP=36%[57.1 µM]
Cc1ccc(NC(=O)c2ccc3c(c2)CCC(=O)N3)cc1C | / | / | / | -11% | /
COc1ccc(CCNC(=O)c2ccc3nc(-c4ccco4)c(-c4ccco4)nc3c2)cc1OC | 8.9µM*! | 14µM* | ? | 10µM* | 16µM* | APE1 inh-2=16µM*
CCCCn1c(=O)c2oc3ccccc3c2n(CC(=O)Nc2ccc(CC)cc2)c1=O | / | -1% | -6% | 3% | /
CC1=C(C#N)c2nc(N)c(C#N)c(C)c2/C1=C\c1ccc(-c2ccccc2C(=O)O)o1 | 25µM* | -9% | ? | / | 11µM* | APE1 dye cs=11µM*;EndoIV counter=15%;APE1 inh-2=14µM*;APE1 FP=13µM*
CC(=O)Oc1cc(-c2coc3cc(OC(C)=O)c(OC(C)=O)c(OC(C)=O)c3c2=O)cc(OC(C)=O)c1OC(C)=O | 0.32µM* | 11µM* | -3% | / | 1µM* | EndoIV counter=21%[57.1 µM];APE1 inh-2=1.1µM*
CN1N/C(=C\c2ccccc2)N=C2C(=O)N(C)C(=O)N=C21 | / | / | / | 2% | /
Cc1ccc(NS(=O)(=O)c2cc3c(cc2N(C)C)CCC(=O)N3)cc1C | / | / | / | 0% | /
COc1ccc(/C=N/N=C2/NC(=O)C(CC(=O)O)S2)cc1OCc1ccc(Cl)cc1Cl (configuration not stated) | ? | -8% | -22% | 71µM* | 1%
Clc1ccc(N2N=C(c3cccs3)CC2c2ccco2)cc1 (configuration not stated) | 12% | -11% | -26% | / | -18% | APE1 inh-2=-31%
CC1=N/C(=C/c2ccco2)C(=O)O1 | 25µM* | 2% | -28% | 5.6µM* | ? | APE1 dye cs=-6%;EndoIV counter=9%;APE1 inh-2=35µM*;APE1 FP=-19%
O=C(/C=C/c1ccccc1)c1ccccc1 | 17% | -13% | -8% | 6% | ?
COc1ccc(C(CC(=O)N2CCCC(C)C2)c2c(OC)cc(OC)c3c(-c4ccccc4)cc(=O)oc23)cc1 (configuration not stated) | ? | -29% | 0% | / | i
CSc1cccc(NC(=O)c2ccc3c(c2)CCCN3S(C)(=O)=O)c1 | / | -6% | -11% | 5% | /
O=C(CSc1nc2ccccc2c(=O)n1CCC(=O)NC1CCCCC1)Nc1ccccc1Cl | / | 0% | 3% | 5% | /
CN(CC(=O)Nc1c(Cl)cccc1Cl)C(=O)c1cccc(-n2cccc2)c1 | 4.2µM* | / | -26% | / | /
CC1CCC2(C1)N=C(Nc1nc3ccccc3o1)NC1=C2C(=O)CCC1 (configuration not stated) | / | / | / | 1% | /
CN=c1scc(C)n1/N=C/c1ccc(O)c(O)c1O | 7.1µM* | ? | ? | -2% | 10µM* | APE1 dye cs=?;EndoIV counter=93%;APE1 inh-2=14µM*;APE1 FP=8%
SMILES | APE1 inh-1 | BLM helicase inh | GCN5L2 inh | TDP1 inh | RECQ1 inh | others
C=CCNc1oc(-c2ccc(F)cc2)nc1C#N | 49% | / | / | / | /
OCC1OC([S-])[C@H](O)C(O)C1O.[Au+] (some centres not stated) | / | ? | 11µM* | ? | -4% | EndoIV counter=11%[57.1 µM];APE1 inh-2=13µM*
CC(C)(C)c1nc(SCC(=O)NCc2ccco2)c2ccccc2n1 | -3% | -7% | -7% | 4% | 4%
Oc1cccc(O)c1 | -7% | -3% | 5% | 6%[56.1 µM] | -5%
O=C(Nc1nnc(C23CC4CC(CC(C4)C2)C3)s1)c1ccc(N2C(=O)CCC2=O)cc1 | 10µM* | -3% | ? | 45µM* | -17% | APE1 inh-2=-23%
COCCn1c(C)cc(C(=O)CSc2n[nH]c(N)n2)c1C | 32µM* | -14% | -18% | / | -23% | APE1 dye cs=-1%;EndoIV counter=8%;APE1 inh-2=-7%[24.4 µM];APE1 FP=-1%
CC1=NN(c2ccccc2)C(=O)/C1=C/C=C/c1ccccc1 | -1% | -11% | -7% | 13% | -7%
Cc1ccc(-n2c(SCC(=O)Nc3cccc(Cl)c3)nc3n[nH]c(C)c3c2=N)cc1 | / | -1% | -12% | -5% | /
COc1ccc(-c2coc3cc(O)ccc3c2=O)c(O)c1O | 3.2µM* | -23% | ? | / | 4µM* | EndoIV counter=37%[57.1 µM];APE1 inh-2=-87%
COc1ccccc1C1CN(c2ccccc2)N=C1c1cccs1 (configuration not stated) | 1% | -7% | 0% | 7.9µM* | -9% | APE1 inh-2=?
CC(=O)c1ccc(CCCCCCCCCC(=O)O)s1 | -3% | -2% | -8% | -1% | ?
CC1(C)Oc2cc(N)c([N+](=O)[O-])cc2O1 | 32µM* | 3% | -7% | -12% | -5% | APE1 dye cs=-8%;EndoIV counter=0%;APE1 inh-2=-8%[24.4 µM];APE1 FP=2%
CN(C)c1ccc(NC(=O)CSc2nnc(-c3ccco3)c(-c3ccco3)n2)cc1 | -18% | -8% | -9% | / | /
CC1CC(=O)c2c(cc3c(-c4c(O)cc(O)c5c(O)c6c(cc45)OC(C)CC6=O)c(O)cc(O)c3c2O)O1 (configuration not stated) | ? | -21% | ? | 4% | 18µM* | APE1 dye cs=4.5µM*;EndoIV counter=?;APE1 inh-2=?;APE1 FP=-12%
